# Test results taken from PubChem BioAssay.
# Calls of active or inactive are those of the source.
# Experiments:
# [1] = test system: Human papillomavirus type 1a protein E7 (residues 44-93); assay: small molecules binding HPV E7 44-93 – biochemical, small-molecule microarray, residues 44-93, 635 nm fluorescence, primary screen (AID 1108); details: fluorescence 635 nm, higher = more signal;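 note: E7 fragment applied at 1 µg/mL in TBST for 1 h at 4 C; score combines spot fluorescence with its signal to noise ratio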
# [2] = hepatitis C replication reporter changes, two-sided – Huh7 cells, luciferase reporter, HCV replication inhibitor project, primary screen (AID 1109); details: Huh7 HCV replicon luciferase reporter, 48 h; higher = more signal;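 note: huh7 hepatoma cells harbouring a luciferase neomycin HCV replicon reporter; luciferase luminescence as measure of HCV replicon replication; test concentration not given here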
# [3] = target: Left-right determination factor 2 (Homo sapiens) (UniProt O00292); assay: small molecules binding LEFTY2 protein – biochemical, small-molecule microarray, 635 nm fluorescence scan, primary screen (AID 1110); details: higher = more signal
# Sequence of Left-right determination factor 2 (Homo sapiens) (O00292 whole entry, looked up): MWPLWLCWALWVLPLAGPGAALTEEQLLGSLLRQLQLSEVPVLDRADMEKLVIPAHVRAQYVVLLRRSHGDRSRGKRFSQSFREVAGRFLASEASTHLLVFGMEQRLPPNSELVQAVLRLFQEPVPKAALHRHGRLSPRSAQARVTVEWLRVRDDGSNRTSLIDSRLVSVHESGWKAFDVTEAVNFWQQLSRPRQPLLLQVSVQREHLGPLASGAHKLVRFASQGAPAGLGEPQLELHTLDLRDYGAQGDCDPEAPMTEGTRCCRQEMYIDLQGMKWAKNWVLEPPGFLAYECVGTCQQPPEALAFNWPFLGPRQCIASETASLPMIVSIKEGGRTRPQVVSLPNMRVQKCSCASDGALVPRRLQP
# [4] = target: Calmodulin-1 (Homo sapiens) (UniProt P0DP23); assay: small molecules binding calmodulin-1 with EGTA – biochemical, small-molecule microarray, Cy5-labelled CALM1, profiling panel (AID 1111); details: Cy5-CALM1 binding fluorescence, higher = more signal;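 note: labelled calmodulin applied in Tris saline Tween buffer holding calcium plus EGTA and DTT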
# [5] = target: Calmodulin-1 (Homo sapiens) (UniProt P0DP23); assay: small molecules binding Ca-loaded calmodulin-1 – biochemical, small-molecule microarray, Cy5-labelled CALM1, plus calcium, artefact control for SMM control-protein annotation, profiling panel (AID 1112); details: Cy5-CALM1 binding fluorescence, higher = more signal;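 note: score merges spot fluorescence with signal to noise from triplicate slides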
# [6] = probe aWnt5a binding to arrayed compounds – biochemical, biotinylated probe, 635/667 nm fluorescence, primary screen (AID 1113); details: small-molecule microarray, higher = more signal;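 note: score merges 667 nm fluorescence intensity with signal-to-noise per printed feature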
# [7] = probe aShh binding to arrayed compounds – biochemical, biotinylated probe, 635/667 nm fluorescence, primary screen (AID 1114); details: small-molecule microarray, higher = more signal;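 note: probe is biotin-labelled aShh protein from a stem cell growth factor screen; measures binding of labelled protein to compounds printed on the slide; score merges feature fluorescence at 667 nm with signal-to-noise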
# [8] = probe aNog binding to arrayed compounds – biochemical, biotinylated probe, 635/667 nm fluorescence, primary screen (AID 1115); details: small-molecule microarray, higher = more signal;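 note: probe is biotinylated aNog protein used at 0.15 µg/mL for 1 h at 4 C; z-score combines 667 nm fluorescence of each spot with its signal to noise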
# [9] = target: Torsin-1A-interacting protein 1 (Homo sapiens) (UniProt Q5JTV8); assay: compound microarray binding of lysate hLAP1 – cell lysate, small-molecule microarray, COS7 lysate, 635/667 nm fluorescence, primary screen (AID 1116); details: 635 nm fluorescence, higher = more signal
# Sequence of Torsin-1A-interacting protein 1 (Homo sapiens) (Q5JTV8 whole entry, looked up): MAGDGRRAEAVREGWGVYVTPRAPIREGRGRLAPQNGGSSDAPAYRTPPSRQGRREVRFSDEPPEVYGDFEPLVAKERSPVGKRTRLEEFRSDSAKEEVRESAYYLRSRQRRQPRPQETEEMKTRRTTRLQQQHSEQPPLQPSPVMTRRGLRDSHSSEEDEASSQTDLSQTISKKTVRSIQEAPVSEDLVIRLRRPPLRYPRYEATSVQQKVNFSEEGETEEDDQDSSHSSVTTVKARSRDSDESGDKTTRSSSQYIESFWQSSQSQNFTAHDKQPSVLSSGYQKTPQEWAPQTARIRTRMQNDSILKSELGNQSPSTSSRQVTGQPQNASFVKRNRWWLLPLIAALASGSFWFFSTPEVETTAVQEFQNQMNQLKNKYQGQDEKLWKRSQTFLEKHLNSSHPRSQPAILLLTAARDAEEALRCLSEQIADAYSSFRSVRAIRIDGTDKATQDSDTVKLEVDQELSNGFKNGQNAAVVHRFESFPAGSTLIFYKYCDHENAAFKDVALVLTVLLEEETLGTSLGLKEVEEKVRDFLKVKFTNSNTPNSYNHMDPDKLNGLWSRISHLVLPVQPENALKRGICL
# [10] = target: Alpha-bungarotoxin (Bungarus multicinctus) (UniProt P60615); assay: compounds binding labelled alpha-BTX control protein – biochemical, small-molecule microarray, Alexa647 label, 635/667 nm fluorescence, artefact control for SMM control protein annotation, profiling panel (AID 1117); details: alpha-BTX-A647 binding fluorescence, higher = more signal
# Sequence of Alpha-bungarotoxin (Bungarus multicinctus) (P60615 whole entry, looked up): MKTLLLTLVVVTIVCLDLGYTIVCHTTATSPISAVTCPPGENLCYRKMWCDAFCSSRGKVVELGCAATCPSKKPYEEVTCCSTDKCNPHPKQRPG
# [11] = target: Albumin (Bos taurus) (UniProt P02769); assay: compounds binding labelled BSA control protein – biochemical, small-molecule microarray, Alexa647 label, 635/667 nm fluorescence, artefact control for SMM control protein annotation, profiling panel (AID 1118); details: BSA-A647 binding, fluorescence 635 nm, higher = more signal;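 note: score merges 667 nm emission intensity and signal-to-noise per printed compound spot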
# Sequence of Albumin (Bos taurus) (P02769 whole entry, looked up): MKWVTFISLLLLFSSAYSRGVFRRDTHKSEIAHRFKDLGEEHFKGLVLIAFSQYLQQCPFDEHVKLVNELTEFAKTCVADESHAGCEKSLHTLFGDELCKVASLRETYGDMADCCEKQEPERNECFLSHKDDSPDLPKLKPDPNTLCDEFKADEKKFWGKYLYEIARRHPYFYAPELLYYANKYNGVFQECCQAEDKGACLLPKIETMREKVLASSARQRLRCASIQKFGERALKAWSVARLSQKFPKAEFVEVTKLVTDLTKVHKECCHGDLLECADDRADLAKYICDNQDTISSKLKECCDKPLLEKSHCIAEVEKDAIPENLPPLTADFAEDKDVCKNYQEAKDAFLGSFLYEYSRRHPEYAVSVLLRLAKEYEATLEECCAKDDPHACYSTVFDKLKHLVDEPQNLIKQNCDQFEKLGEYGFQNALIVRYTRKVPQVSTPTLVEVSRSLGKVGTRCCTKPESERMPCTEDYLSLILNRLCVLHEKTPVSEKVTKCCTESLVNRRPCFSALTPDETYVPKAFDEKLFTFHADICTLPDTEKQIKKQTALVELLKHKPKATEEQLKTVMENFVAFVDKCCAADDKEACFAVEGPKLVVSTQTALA
# [12] = probe aXIP binding to arrayed compounds – biochemical, NeuroSMM set, 635/667 nm fluorescence, primary screen (AID 1119); details: small-molecule microarray, higher = more signal, called active from +8 up or from −8 down;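 note: probe is the protein aXip251-270 applied at 1 µg/mL to compound-printed slides; binding of probe to printed compounds measured as 667 nm fluorescence plus signal to noise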
# [13] = probe aNOTCH3 binding on compound microarray – biochemical, small-molecule microarray, 635/667 nm fluorescence, primary screen (AID 1120); details: higher = more signal;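 note: probe is a biotin-tagged antibody raised against NOTCH3 rather than NOTCH3 protein; score merges spot fluorescence near 667 nm with spot signal to noise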
# [14] = probe aNOTCH2 binding on compound microarray – biochemical, small-molecule microarray, 635/667 nm fluorescence, primary screen (AID 1121); details: higher = more signal;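 note: score merges feature fluorescence read at 667 nm with its signal to noise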
# [15] = target: Carbonic anhydrase 2 (Homo sapiens) (UniProt P00918); assay: compounds binding carbonic anhydrase 2 – biochemical, small-molecule microarray, Alexa647-labelled CAII, profiling panel (AID 1122); details: CAII-A647 binding fluorescence, higher = more signal
# [16] = COS7 lysate on small-molecule microarray, probe aHis, 635 nm (AID 1123); details: COS7 cell lysate, fluorescence, higher = more signal;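 note: z-score combines 667nm fluorescence intensity with signal-to-noise per printed compound spot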
# [17] = probe aLAP1 signal on lysate-treated microarray – cell lysate, small-molecule microarray, COS7 lysate, primary screen (AID 1124); details: probe aLAP1, fluorescence, higher = more signal;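 note: lysate comes from COS7 cells expressing LAP1 and is applied at 0.3 µg/mL; score merges spot fluorescence near 667 nm with signal-to-noise over triplicate slides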
# [18] = test system: Sam68 (KHDRBS1); assay: compounds binding KHDRBS1 protein – biochemical, small-molecule microarray, 635 nm fluorescence, primary screen (AID 1125); details: higher = more signal;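 note: score merges 667 nm channel intensity with signal to noise over triplicate slides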
# [19] = test system: Chordin-like protein 2 (CHRDL2); assay: compounds binding chordin-like 2 – biochemical, small-molecule microarray, 635 nm fluorescence, primary screen (AID 1126); details: fluorescence 635 nm, higher = more signal;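 note: printed compound slides probed with Chrdl2 protein at 4 µg/mL for 1 h at 4 C; score merges 667 nm emission intensity with signal to noise over three replicate slides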
# [20] = target: Concanavalin-A (Canavalia ensiformis) (UniProt P02866); assay: compounds binding concanavalin A lectin – biochemical, small-molecule microarray, Alexa647 label, 635 nm, artefact control for SMM control protein annotation, primary screen (AID 1127); details: ConA-A647 binding fluorescence, higher = more signal;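 note: z combines 667 nm emission intensity with signal-to-noise across three replicate slides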
# Sequence of Concanavalin-A (Canavalia ensiformis) (P02866 whole entry, looked up): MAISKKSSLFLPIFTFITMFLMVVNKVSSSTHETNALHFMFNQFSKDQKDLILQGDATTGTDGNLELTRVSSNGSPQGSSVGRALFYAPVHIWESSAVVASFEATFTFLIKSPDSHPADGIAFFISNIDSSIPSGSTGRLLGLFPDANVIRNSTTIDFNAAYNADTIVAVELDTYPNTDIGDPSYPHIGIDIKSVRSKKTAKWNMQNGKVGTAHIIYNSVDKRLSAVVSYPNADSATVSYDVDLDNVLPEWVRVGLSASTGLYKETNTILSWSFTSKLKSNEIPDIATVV
Structure (SMILES),composite z-score [1],z-score [2],composite z-score [3],composite z-score [4],composite z-score [5],composite z-score [6],composite z-score [7],composite z-score [8],composite z-score [9],composite z-score [10],composite z-score [11],composite Z-score [12],composite z-score [13],composite z-score [14],composite z-score [15],composite z-score [16],composite z-score [17],composite z-score [18],composite z-score [19],composite z-score [20]
COC(=O)[C@@]1(Cc2ccc(F)cc2)[C@H]2c3cc(C(=O)N4CCCC4)n(Cc4ccc(OC(F)(F)F)cc4)c3C[C@H]2CN1C(=O)c1ccccc1,0.118,0.234,-0.763,0.028,0.336,0.164,0.265,1.17,0.383,-0.272,0.435,-0.328 (inactive),0.0026,-0.0108,0.861,1.96,0.32,-0.701,-0.0979,-0.484
CN1C2C=C(c3ccc(CO)cc3)C(C3C(=O)N(C(N)=O)C(=O)C32)C1C1CC1 (stereo not given),0.249,-0.31,-0.423,-0.273,-0.915,-0.176,-0.229,-0.226,0.192,0.334,-0.43,-0.378 (inactive),-0.206,-0.146,-0.117,0.151,-0.262,0.267,-0.0733,0.688
CC(C)C[C@@H]1NC(=O)[C@H]2C[C@@H](C(=O)O)[C@@H](c3cccc(OCCO)c3)N2C1=O,-0.239,2.62,0.779,-0.418,-0.2,-0.0704,-0.0289,-0.0503,0.884,0.209,-0.371,-0.12 (inactive),-0.0014,-0.0761,0.265,1.38,0.327,0.531,1.12,0.587
O=C1C2C=CC(C(O)C3CCCCC3)N(Nc3ccccc3F)C2C(=O)N1c1ccccc1 (stereo not given),1.45,-1.49,0.135,2.06,1,0.0993,-0.0054,-0.0116,1.27,2.4,0.97,0.485 (inactive),0.457,0.252,0.244,2.71,1,1.31,0.426,1.2
O=C(c1ccccc1)N1Cc2ccccc2C[C@@]2(N=C(c3ccc(OCCCO)cc3)O[C@H]2c2ccccc2)C1=O,1.38,-2.91,0.821,2.64,-0.249,-0.0515,0.0483,-0.432,2.39,1.01,-0.106,1.71 (inactive),0.0193,-0.0876,0.588,2.43,0.548,1.3,0.639,1.05
COCCOC(=O)N1C(=O)[C@@]2(c3cc(C#CC4=CCCCC4)ccc31)[C@H](C(=O)N1CCCCCCC1)[C@H]1C(=O)O[C@H](c3ccccc3)[C@H](c3ccccc3)N1[C@@H]2c1ccccc1OCCO,1.37,-0.794,0.327,1.78,0.759,0.16,0.926,1.2,1.94,1,0.321,0.496 (inactive),0.733,0.0596,0.522,1.58,1.2,1.3,0.6,1.11
C=C(C(=O)CC[C@@H](OC(=O)c1cccnc1)c1cccc(OCCO)c1)C(C)C,-0.501,-2.12,0.415,-0.323,-1.4,-0.0405,-0.123,-0.0784,0.534,0.316,-0.176,0.437 (inactive),0.0286,-0.141,0.14,-0.588,1.3,-0.588,-0.114,0.297
C=C(COC)/C(=C/C[C@@H](OC(C)=O)c1cccc(OCCO)c1)c1cnc2ccccc2c1,0.848,-1.73,0.754,-0.534,-0.593,0.0391,0.199,-0.0065,0.302,1.87,0.238,-0.365 (inactive),0.0916,-0.084,0.98,1.12,0.0842,0.965,1.42,0.877
COc1ccc(CCNC(=O)[C@@H]2c3ccccc3C(=O)N(Cc3cc(F)cc(C(F)(F)F)c3)[C@H]2c2ccc(CO)cc2)cc1,0.45,-0.989,0.262,1.05,0.197,0.0438,-0.314,1.86,1.59,0.715,-0.0885,-0.795 (inactive),0.249,0.207,0.753,2.1,1.51,1.03,0.0818,0.198
C[C@]12C(=O)N(CCO)[C@@H]3C(=O)N(c4ccc(Cl)cc4)CC=CC31O[C@@H]1/C=C\CCCOC(=O)C12 (stereo not given in full),-0.576,-0.445,-1.59,0.409,0.186,-0.18,-0.154,-0.153,-0.759,-0.181,0.575,0.0414 (inactive),-0.183,-0.0798,0.883,-0.485,-0.0785,-0.0284,-1.62,-0.263
CO[C@H]1O[C@H](CO)[C@@H](OC(=O)Nc2ccccc2)[C@@H]2OC(=O)[C@@H](Cc3ccccc3)C/C=C/C[C@H](Cc3ccccc3)C(=O)O[C@@H]12,0.779,-0.897,-0.152,-0.0442,-0.845,-0.0721,-0.154,-0.125,0.235,0.224,0.0558,0.547 (inactive),0.106,-0.0486,0.315,0.923,0.79,0.296,-0.0529,-0.216
